# Experimental data: PubChem BioAssay (EPA / NIEHS)
# Inconclusive results are not listed. The source made the active and inactive calls. How the source made its calls, unless noted: active means hit-call score of the fitted dose curve at least 0.9, where 1 is the maximum; inconclusive means response in the unintended direction; inactive means score below 0.9.
# What was measured:
# PGR (gene 5241) [1] = molecular target: PGR (gene 5241) (UniProt P06401); test: TOX21_PR_BLA_Followup_Agonist_ratio: Tox21 HEK293 Progesterone Receptor (PR) Agonism Beta-lactamase Follow-Up Assay, Ratio (AID 2283933)
# How it was run: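 Ratio-based beta-lactamase reporter signal after 16 hr compound treatment of PR-UAS-bla HEK293T cells at 37C. Substrate loading lasted 2 hr at room temperature.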
# PGR (gene 5241) [2] = molecular target: PGR (gene 5241) (UniProt P06401); test: TOX21_PR_BLA_Followup_Antagonist_ratio: Tox21 HEK293 Progesterone Receptor (PR) Antagonism Beta-lactamase Follow-Up Assay, Ratio (AID 2283934);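 further: PR-UAS-bla HEK293T cells stimulated with 1 nM R5020 agonist for 16 hr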
# How it was run: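 Measured in PR-UAS-bla HEK293T cells co-treated with compound and 1 nM promegestone for 16 hr; beta-lactamase ratio read after 2 h FRET substrate loading, with parallel CellTiter-Glo cytotoxicity.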
# [3] = TOX21_PR_BLA_Followup_Agonist_viability: Viability Assessment in the Tox21 HEK293 Progesterone Receptor (PR) Agonism Beta-lactamase Follow-Up Assay (AID 2283935);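 further: signal loss means lower viability so actives are cytotoxic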
# How it was run: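 Viability is read as CellTiter-Glo luminescence, where loss of signal indicates cytotoxicity. The cells are PR-UAS-bla HEK293T given compounds for 16 hr at 37C and 5% CO2, in the same wells used for the bla readout.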
# [4] = TOX21_PR_BLA_Followup_Antagonist_viability: Viability Assessment in the Tox21 HEK293 Progesterone Receptor (PR) Antagonism Beta-lactamase Follow-Up Assay (AID 2283936);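 further: cells exposed to compound with R5020 agonist for 16 h; hits lower the luminescence signal meaning cytotoxicity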
# How it was run: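 PR-UAS-bla HEK293T cells in medium with 2% charcoal-stripped FBS were treated with compounds plus R5020 for 16 hr at 37C. After the beta-lactamase read, CellTiter-Glo was added to the same wells and luminescence read after 30 min at room temperature.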
# PGR (gene 5241) [5] = molecular target: PGR (gene 5241) (UniProt P06401); test: TOX21_PR_LUC_Followup_Agonist: Tox21 HEK293 Progesterone Receptor (PR) Agonism Luciferase Follow-Up Assay (AID 2283937; active means hit-call score of the fitted dose curve at least 0.9, where 1 is the maximum; inactive means score below 0.9)
# How it was run: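 In HEK293 cells stably expressing PR-A with a luciferase reporter, compounds were incubated 16 h at 37C, and induced luminescence was quantified with ONE-Glo, multiplexed with cell viability.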
# PGR (gene 5241) [6] = molecular target: PGR (gene 5241) (UniProt P06401); test: TOX21_PR_LUC_Followup_Antagonist: Tox21 HEK293 Progesterone Receptor (PR) Antagonism Luciferase Follow-Up Assay (AID 2283938);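 further: curve fitted upward as signal gain over DMSO baseline despite antagonist label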
# How it was run: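 Luminescence from ONE-Glo was measured 30 min after reagent addition, following 16 h exposure of HEK293-PR-A-luc cells (3,000/well, plated 5 h earlier) to DMSO-dissolved compounds at 37C; DMSO served as baseline.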
# [7] = TOX21_PR_LUC_Followup_Antagonist_viability: Viability Assessment in the Tox21 HEK293 Progesterone Receptor (PR) Antagonism Luciferase Follow-Up Assay (AID 2283940)
# How it was run: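 Loss of CellTiter-Glo ATP signal indicates cytotoxicity in HEK293-PR-A-luc cells grown in 10% charcoal-stripped FBS medium, seeded 3,000 per well and incubated 16 h with compound at 37C.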
# [8] = TOX21_PR_LUC_Followup_Agonist_viability: Viability Assessment in the Tox21 HEK293 Progesterone Receptor (PR) Agonism Luciferase Follow-Up Assay (AID 2283941);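 further: loss of signal means cytotoxicity so actives lower viability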
# How it was run: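 Seeding: HEK293-PR-A-luc, 3,000 cells/well, 5 h at 37C. Treatment: compound in DMSO, 16 h, 37C. Read: CellTiter-Glo ATP luminescence, signal loss taken as lower viability.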
# THRA (gene 7067) = THRA (gene 7067) (UniProt P10827); test: TOX21_TRA_COA_Agonist_Followup_ratio: Tox21 Thyroid Hormone Receptor alpha Agonism through Coactivator Recruitment Follow-Up Assay, Ratio (AID 2283948; active means hit-call score of the fitted dose curve at least 0.9, where 1 is the maximum; inactive means score below 0.9)
# How it was run: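 Cell-free TR-FRET coactivator recruitment: GST-tagged TRα LBD (2.5 nM) with 0.10% BSA was incubated with compound, then fluorescein-SRC-2 peptide (200 nM) and Tb-anti-GST antibody (2 nM) added. 520:495 nm ratio normalized to DMSO (0%) and T3 (100%).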
# THRB (gene 7068) [9] = molecular target: THRB (gene 7068) (UniProt P10828); test: TOX21_TRB_BLA_Agonist_Followup_ratio: Tox21 Thyroid Hormone Receptor beta Agonism Beta-lactamase (BLA) Follow-Up Assay, Ratio (AID 2283954)
# How it was run: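 Agonist mode: compounds (11-point, triplicate) incubated 18 h with HEK293T cells carrying GAL4-DBD/human TRβ-LBD and UAS-β-lactamase. Blue/green (460/530 nm) FRET ratio read after 2 h CCF4-AM loading; CellTiter-Glo viability run in the same plates.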
# THRB (gene 7068) [10] = molecular target: THRB (gene 7068) (UniProt P10828); test: TOX21_TRB_COA_Agonist_Followup_ratio: Tox21 Thyroid Hormone Receptor beta Agonism through Coactivator Recruitment Follow-Up Assay, Ratio (AID 2283963; active means hit-call score of the fitted dose curve at least 0.9, where 1 is the maximum; inactive means score below 0.9)
# How it was run: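 Cell-free TR-FRET coactivator recruitment: GST-tagged TRβ LBD (5.0 nM) with 0.10% BSA incubated with compound, then fluorescein-SRC-2 peptide (200 nM) and Tb-anti-GST antibody (2 nM) added. 520:495 nm ratio normalized to DMSO (0%) and T3 (100%).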
# [11] = molecular target: Retinoic acid receptor RXR-alpha (Homo sapiens) (UniProt P19793); test: TOX21_TR_RXR_BLA_Agonist_Followup_ratio: Tox21 Thyroid Hormone Receptor beta Retinoid X Receptor alpha (RXRa) Agonism Beta-lactamase (BLA) Follow-Up Assay, Ratio (AID 2283968)
# How it was run: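 Agonism is scored as an increase in the 460:530 nm beta-lactamase substrate ratio over DMSO in RXRa-UAS-bla HEK293T cells exposed for 16 h to 11 compound concentrations.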
# [12] = molecular target: Nucleoli Translocation, AR (gene 367) (UniProt P10275); test: UPITT_HCI_U2OS_AR_TIF2_Nucleoli_Antagonist: University of Pittsburgh U2OS Androgen Receptor-Transcriptional Intermediary Factor 2 (AR-TIF2) Antagonism High Content Imaging Assay for Nucleoli Translocation (AID 2283997)
# How it was run: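 Compounds are added at 20 uM final concentration in 0.2% DMSO to U2OS cells carrying AR-RFP and TIF2-GFP fusions. Nucleolar AR-RFP fluorescence is then quantified by automated imaging. Antagonism is fitted positively against DHT baseline.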
# [13] = molecular target: Ratio of Nucleoli Translocation and Cytoplasm, AR (gene 367) (UniProt P10275); test: UPITT_HCI_U2OS_AR_TIF2_Nucleoli_Cytoplasm_Ratio_Antagonist: University of Pittsburgh U2OS Androgen Receptor-Transcriptional Intermediary Factor 2 (AR-TIF2) Antagonism High Content Imaging Assay for Ratio of Nucleoli Translocation and Cytoplasm (AID 2283999);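 further: antagonists lower the DHT-driven ratio of nucleolar to cytoplasmic red signal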
# How it was run: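 This antagonist-mode endpoint tracks AR-RFP localisation, the nucleolus-to-cytoplasm intensity ratio, in TIF2-GFP-coexpressing U2OS cells. DMSO stays at or below 0.5%; testing spans 20 uM single-dose and 0.195–50 uM series, with DHT setting the activity baseline.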
# [14] = molecular target: Ratio of Nucleoli Translocation and Cytoplasm, AR (gene 367) (UniProt P10275); test: UPITT_HCI_U2OS_AR_TIF2_Nucleoli_Cytoplasm_Ratio_Agonist: University of Pittsburgh U2OS Androgen Receptor-Transcriptional Intermediary Factor 2 (AR-TIF2) Agonism High Content Imaging Assay for Ratio of Nucleoli Translocation and Cytoplasm (AID 2284000);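 further: hits raise the red nucleolar to cytoplasm ratio above vehicle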
# How it was run: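 Human osteosarcoma U2OS line, AR-RFP plus TIF2-GFP; compounds 0.195–50 uM final, 0.5% DMSO. Readout: nucleolar/cytoplasmic RFP ratio by HCI, positive direction vs DMSO baseline.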
# [15] = CCTE_Harrill_HTTr_Viability_MCF7: CCTE's 6-hour Cell Viability Assessment for the High-Throughput Transcriptomics (HTTr) Platform, in MCF-7 cells cultured in DMEM + 10% fetal bovine serum, Harrill Lab (AID 2284010; active means hit-call score of the fitted dose curve at least 0.9, where 1 is the maximum; inactive means score below 0.9)
# How it was run: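 Eight-point concentration series, six-hour exposure. Propidium iodide exclusion imaged to assess membrane integrity as a cytotoxicity readout; bidirectional fitting was done with DMSO as negative control and activity baseline.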
# [16] = CCTE_Harrill_HTTr_Apoptosis_MCF7: CCTE's 6-hour Apoptosis Assessment for the High-Throughput Transcriptomics (HTTr) Platform, in MCF-7 cells cultured in DMEM + 10% fetal bovine serum, Harrill Lab (AID 2284011; active means hit-call score of the fitted dose curve at least 0.9, where 1 is the maximum; inactive means score below 0.9)
# How it was run: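 High-content imaging of CellEvent Caspase 3/7 Green signal follows a six-hour exposure, with eight concentrations per chemical. MCF-7 cells grown in DMEM plus 10% fetal bovine serum; activity fitted in both directions against DMSO.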
# [17] = TOX21_TRB_BLA_Agonist_Followup_viability: Viability Assessment in the Tox21 Thyroid Hormone Receptor beta Agonism Beta-lactamase (BLA) Follow-Up Assay (AID 2283956)
# How it was run: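 Viability was read as CellTiter-Glo luminescence in the same wells as the TRb-bla agonist read-out. HEK293T GAL4-TRb LBD cells were treated for 18 h (37C, 5% CO2) at 11 concentrations in triplicate. Fits were bidirectional versus DMSO baseline.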
# [18] = CCTE_Harrill_HTTr_CellCount_MCF7: CCTE's Cell Proliferation Assessment for the High-Throughput Transcriptomics (HTTr) Platform, Harrill Lab (AID 2284012);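 further: count of Hoechst-stained nuclei per well by high-content imaging in MCF-7 cells; cells exposed to compound for six hours; intended direction is loss of nuclei count meaning fewer cells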
# How it was run: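 For this full-screen endpoint, MCF-7 cultures received eight compound dilutions for six hours. Well nuclei counts from Hoechst imaging were analyzed relative to DMSO.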
# Ratio of Nucleoli Translocation and Cytoplasm, AR (gene 367), sequence (P10275 whole entry, looked up): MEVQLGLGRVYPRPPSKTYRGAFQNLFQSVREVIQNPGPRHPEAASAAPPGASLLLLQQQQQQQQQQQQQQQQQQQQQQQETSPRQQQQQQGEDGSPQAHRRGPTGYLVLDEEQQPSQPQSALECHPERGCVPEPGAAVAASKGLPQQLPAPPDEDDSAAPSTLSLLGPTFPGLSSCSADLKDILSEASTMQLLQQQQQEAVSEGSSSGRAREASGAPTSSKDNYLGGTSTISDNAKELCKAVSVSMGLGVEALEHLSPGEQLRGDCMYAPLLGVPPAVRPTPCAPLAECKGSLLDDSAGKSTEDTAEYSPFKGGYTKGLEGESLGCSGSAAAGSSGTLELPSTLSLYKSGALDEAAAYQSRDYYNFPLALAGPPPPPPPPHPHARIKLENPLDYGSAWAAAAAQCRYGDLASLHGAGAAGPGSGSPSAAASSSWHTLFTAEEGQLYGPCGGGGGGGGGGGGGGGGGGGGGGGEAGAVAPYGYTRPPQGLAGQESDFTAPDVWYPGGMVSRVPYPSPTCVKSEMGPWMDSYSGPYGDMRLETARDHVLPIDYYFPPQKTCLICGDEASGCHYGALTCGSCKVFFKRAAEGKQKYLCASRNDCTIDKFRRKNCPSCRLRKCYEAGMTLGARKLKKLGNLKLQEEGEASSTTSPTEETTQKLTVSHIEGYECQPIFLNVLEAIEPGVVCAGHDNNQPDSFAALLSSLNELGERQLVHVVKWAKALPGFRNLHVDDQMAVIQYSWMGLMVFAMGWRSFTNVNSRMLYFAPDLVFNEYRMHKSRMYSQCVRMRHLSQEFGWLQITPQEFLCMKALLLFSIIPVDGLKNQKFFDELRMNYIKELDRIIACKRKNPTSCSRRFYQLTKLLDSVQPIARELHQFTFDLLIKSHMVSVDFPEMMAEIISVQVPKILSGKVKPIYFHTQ
# PGR (gene 5241), sequence (P06401 whole entry, looked up): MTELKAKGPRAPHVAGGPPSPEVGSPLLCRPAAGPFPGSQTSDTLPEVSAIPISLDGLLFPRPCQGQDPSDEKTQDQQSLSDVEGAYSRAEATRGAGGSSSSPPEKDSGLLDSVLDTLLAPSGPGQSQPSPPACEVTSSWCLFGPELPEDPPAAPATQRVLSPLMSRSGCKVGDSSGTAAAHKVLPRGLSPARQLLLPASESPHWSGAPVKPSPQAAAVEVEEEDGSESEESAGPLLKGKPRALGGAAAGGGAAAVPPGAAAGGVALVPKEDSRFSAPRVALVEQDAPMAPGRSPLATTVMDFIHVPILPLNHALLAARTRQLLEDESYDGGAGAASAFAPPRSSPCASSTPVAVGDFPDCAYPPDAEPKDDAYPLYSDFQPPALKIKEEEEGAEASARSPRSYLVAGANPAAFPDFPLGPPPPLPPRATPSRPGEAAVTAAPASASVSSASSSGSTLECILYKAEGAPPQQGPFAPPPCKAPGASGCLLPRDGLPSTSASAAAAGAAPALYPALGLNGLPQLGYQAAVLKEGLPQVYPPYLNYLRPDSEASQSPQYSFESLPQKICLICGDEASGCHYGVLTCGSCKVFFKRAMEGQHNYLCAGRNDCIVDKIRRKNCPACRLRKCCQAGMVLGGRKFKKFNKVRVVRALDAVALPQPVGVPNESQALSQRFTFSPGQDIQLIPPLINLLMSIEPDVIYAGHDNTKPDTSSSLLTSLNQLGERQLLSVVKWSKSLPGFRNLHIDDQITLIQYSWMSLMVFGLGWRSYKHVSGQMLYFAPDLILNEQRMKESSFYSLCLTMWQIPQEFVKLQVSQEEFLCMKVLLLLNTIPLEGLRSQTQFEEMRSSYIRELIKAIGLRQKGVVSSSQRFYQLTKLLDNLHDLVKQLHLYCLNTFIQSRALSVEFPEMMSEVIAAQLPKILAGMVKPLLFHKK
# THRB (gene 7068), sequence (P10828 whole entry, looked up, the tested form may be a part): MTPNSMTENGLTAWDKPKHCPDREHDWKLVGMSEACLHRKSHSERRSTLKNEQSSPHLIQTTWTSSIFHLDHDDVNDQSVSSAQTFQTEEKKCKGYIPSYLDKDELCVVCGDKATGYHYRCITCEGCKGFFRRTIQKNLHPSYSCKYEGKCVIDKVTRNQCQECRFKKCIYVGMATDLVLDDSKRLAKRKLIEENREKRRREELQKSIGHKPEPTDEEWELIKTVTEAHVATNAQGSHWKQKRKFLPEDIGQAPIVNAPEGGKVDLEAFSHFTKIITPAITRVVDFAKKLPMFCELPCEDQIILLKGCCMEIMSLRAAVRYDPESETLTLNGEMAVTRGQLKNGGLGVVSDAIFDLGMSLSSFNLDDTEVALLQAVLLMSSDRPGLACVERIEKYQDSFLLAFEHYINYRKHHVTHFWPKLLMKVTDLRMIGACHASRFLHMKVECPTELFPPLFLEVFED
# Nucleoli Translocation, AR (gene 367), sequence (P10275 whole entry, looked up, the tested form may be a part): as the sequence (P10275 whole entry, looked up) above
# Retinoic acid receptor RXR-alpha (Homo sapiens), sequence (P19793 whole entry, looked up): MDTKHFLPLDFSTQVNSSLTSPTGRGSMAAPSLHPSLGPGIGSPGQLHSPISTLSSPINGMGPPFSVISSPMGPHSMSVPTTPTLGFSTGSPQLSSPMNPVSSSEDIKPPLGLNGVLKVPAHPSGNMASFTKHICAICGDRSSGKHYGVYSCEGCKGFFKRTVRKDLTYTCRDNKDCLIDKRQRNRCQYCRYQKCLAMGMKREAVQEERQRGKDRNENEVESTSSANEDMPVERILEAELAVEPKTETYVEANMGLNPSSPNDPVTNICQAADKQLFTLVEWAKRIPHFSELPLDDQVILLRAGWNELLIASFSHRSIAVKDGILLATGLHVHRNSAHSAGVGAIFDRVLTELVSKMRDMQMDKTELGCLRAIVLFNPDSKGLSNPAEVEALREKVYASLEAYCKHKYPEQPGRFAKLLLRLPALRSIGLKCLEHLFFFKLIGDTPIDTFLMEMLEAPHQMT
# THRA (gene 7067), sequence (P10827 whole entry, looked up, the tested form may be a part): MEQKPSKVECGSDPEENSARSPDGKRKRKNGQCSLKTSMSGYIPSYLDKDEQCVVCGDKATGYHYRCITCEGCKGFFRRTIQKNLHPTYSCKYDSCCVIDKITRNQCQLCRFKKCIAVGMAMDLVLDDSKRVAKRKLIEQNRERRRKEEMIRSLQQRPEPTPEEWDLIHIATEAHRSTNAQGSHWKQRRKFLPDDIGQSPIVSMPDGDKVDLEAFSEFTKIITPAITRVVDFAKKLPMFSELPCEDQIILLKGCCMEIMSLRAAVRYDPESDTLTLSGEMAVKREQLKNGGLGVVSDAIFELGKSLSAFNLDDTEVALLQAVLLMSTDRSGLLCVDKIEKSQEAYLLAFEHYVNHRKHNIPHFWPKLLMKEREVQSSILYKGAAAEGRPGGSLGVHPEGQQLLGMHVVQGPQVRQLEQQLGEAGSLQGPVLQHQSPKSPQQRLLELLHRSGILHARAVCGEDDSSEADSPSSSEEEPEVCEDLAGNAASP
structure (smiles),measurement,setting,value
C[C@]12Cc3cn[nH]c3C[C@@H]1CC[C@@H]1[C@@H]2CC[C@@]2(C)[C@H]1CC[C@]2(C)O,AC50,PGR (gene 5241) [1],6.44 µM (active)
same,outcome,PGR (gene 5241) [2],inactive
same,outcome,[3],inactive
same,outcome,[4],inactive
same,AC50,PGR (gene 5241) [5],3.48 µM (active)
same,outcome,PGR (gene 5241) [6],inactive
same,outcome,[7],inactive
same,outcome,[8],inactive
CCn1cc[n+](C)c1,outcome,THRA (gene 7067),inactive
same,outcome,THRB (gene 7068) [9],inactive
same,outcome,THRB (gene 7068) [10],inactive
same,outcome,[11],inactive
ClC1=C(Cl)[C@]2(Cl)[C@H]3[C@H]([C@H](Cl)C(Cl)[C@@H]3Cl)[C@@]1(Cl)C2(Cl)Cl (some centres undefined),outcome,[12],inactive
same,outcome,[13],inactive
same,outcome,[14],inactive
same,outcome,[15],inactive
same,outcome,[16],inactive
N[C@@H](Cc1cc(I)c(Oc2cc(I)c(O)c(I)c2)c(I)c1)C(=O)O,outcome,[17],inactive
O=S1OC[C@@H]2[C@H](CO1)[C@]1(Cl)C(Cl)=C(Cl)[C@]2(Cl)C1(Cl)Cl (some centres undefined),outcome,[12],inactive
same,outcome,[13],inactive
same,outcome,[14],inactive
same,outcome,[15],inactive
same,outcome,[16],inactive
same,outcome,[18],inactive
C[Si](C)O[Si](C)(C)O[Si](C)(C)O[Si](C)C,outcome,[17],inactive
C=C(c1ccc(C(=O)O)cc1)c1cc2c(cc1C)C(C)(C)CCC2(C)C,outcome,[17],inactive
CC1COC2(c3ccccc3Cl)c3cc(Cl)ccc3NC(=O)CN12 (centres undefined),outcome,PGR (gene 5241) [2],inactive
same,outcome,[3],inactive
same,outcome,[4],inactive
same,outcome,PGR (gene 5241) [6],inactive
same,outcome,[7],inactive
Nc1ccc(S(N)(=O)=O)cc1,outcome,[17],inactive
CC(C)(C)c1cc(C(C)(C)C)c(O)c(C(C)(C)C)c1,outcome,[17],inactive
COc1cc(C)c(/C=C/C(C)=C/C=C/C(C)=C/C(=O)O)c(C)c1C,outcome,[17],inactive
